The panel holds about 79,000 compounds, 15% with a hit somewhere; the sample as a whole holds those more often. A number with no mark means an inactive call. Activity calls are given as the source filed them. Cut-off read from the data, not from the text of the source: active = growth inhibition above about 70%; inactive = the rest.
Experiments:
[1] = NCI Yeast Anticancer Drug Screen. Data for the rad50 strain (AID 155);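 note: 0% = growth of vehicle-only cultures of the same strain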; settings: S. cerevisiae rad50 strain growth inhibition, hits give high values
Outline: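 Vehicle-treated cultures provide the reference for the growth inhibition reported for compound-exposed, repair-deficient yeast.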

[2] = NCI Yeast Anticancer Drug Screen. Data for the mec2-1 strain (AID 157); settings: S. cerevisiae mec2-1 strain, hits give high values
Outline: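 Strain: mec2-1 (DNA repair/cell cycle alteration). Compound exposure, then growth measured; inhibition expressed relative to vehicle.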

[3] = NCI Yeast Anticancer Drug Screen. Data for the sgs1 mgt1 strain (AID 161);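 note: 0% = growth of cultures given vehicle only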; settings: S. cerevisiae sgs1 mgt1 strain, hits give high values
Outline: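 Mutant yeast exposed to compound; growth scored against vehicle-only wells.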

[4] = NCI Yeast Anticancer Drug Screen. Data for the cln2 rad14 strain (AID 165);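 note: 0% = growth equal to vehicle treated cultures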; settings: S. cerevisiae cln2 rad14 strain, hits give high values
Outline: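 Compounds are applied to the cln2 rad14 yeast strain, and growth is then compared with that of vehicle-treated cultures to give inhibition.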

[5] = NCI Yeast Anticancer Drug Screen. Data for the bub3 strain (AID 167); settings: S. cerevisiae bub3 mutant strain, hits give high values
Outline: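 Mutant yeast screening strain plus compound; vehicle-treated cultures serve as the 0% inhibition reference.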

[6] = NCI Yeast Anticancer Drug Screen. Data for the mlh1 rad18 strain (AID 175); settings: S. cerevisiae mlh1 rad18 strain growth inhibition, hits give high values
Outline: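 Read-out is yeast growth inhibition, calculated against vehicle-only controls. The compound was applied to a strain engineered with DNA damage repair alterations.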

[7] = at 5.0 µM (retest, dose inferred, filed as 0.5)
[8] = at 50.0 µM (retest, dose inferred, filed as 5.0)

Compound	growth inhibition [1, 7]	growth inhibition [1, 8]	growth inhibition ([1]; at 50.0 µM)	growth inhibition [2, 7]	growth inhibition [2, 8]	growth inhibition ([2]; at 50.0 µM)	growth inhibition [3, 7]	growth inhibition [3, 8]	growth inhibition ([3]; at 50.0 µM)	growth inhibition [4, 7]	growth inhibition [4, 8]	growth inhibition ([4]; at 50.0 µM)	growth inhibition [5, 7]	growth inhibition [5, 8]	growth inhibition ([5]; at 50.0 µM)	growth inhibition [6, 7]	growth inhibition [6, 8]	growth inhibition ([6]; at 50.0 µM)
O=C1c2cc3c(cc2CC1Br)CCC3 (configuration not stated)	99% (active)	99% (active)	79.5% (active)	99% (active)	100% (active)	87% (active)	99% (active)	99% (active)	88.3% (active)	98% (active)	99% (active)	90.2% (active)	99% (active)	99% (active)	89.5% (active)	99% (active)	99% (active)	92.4% (active)
O=[N+]([O-])/C(C(Cl)=C(Cl)Cl)=C(/Nc1ccccc1)Sc1ccccc1	62%	99% (active)	17.1%	41%	99% (active)	70.2% (active)	64%	99% (active)	66.5%	49%	99% (active)	23.8%	51%	99% (active)	64.2%	78% (active)	99% (active)	84.8% (active)
C/C(CCSCc1ccccc1)=N/NC(N)=S	6%	44%	41.8%	4%	65%	55.9%	6%	78% (active)	63.9%	-5%	45%	33.2%	-1%	65%	54.1%	7%	76% (active)	66.7%
Cc1ccc(O)c2c(NCCCCCCNc3cc(C)[n+](C)c4c(C)ccc(O)c34)cc(C)[n+](C)c12	-1%	87% (active)	89% (active)	0%	76% (active)	90.4% (active)	-1%	71% (active)	92.7% (active)	5%	60%	72.7% (active)	-6%	76% (active)	77.5% (active)	-2%	84% (active)	90.2% (active)
O=c1ccccn1CCc1cccc2cc(O)ccc12	-3%	-1%	12.9%	-2%	4%	9.25%	-3%	-3%	10.6%	-1%	-12%	-12.3%	0%	4%	71% (active)	-3%	3%	23.2%
C[n+]1c(-c2ccc(/C=C/C=N\NC(=O)c3ccc(C(=O)N/N=C\C=C\c4ccc(-c5cn6ccccc6[n+]5C)cc4)cc3)cc2)cn2ccccc21	18%	98% (active)	96.1% (active)	5%	97% (active)	96.8% (active)	16%	98% (active)	96.8% (active)	22%	97% (active)	96.3% (active)	36%	97% (active)	95.5% (active)	21%	97% (active)	96.8% (active)
C/C(=N\NC(=S)N(C)CCN(C)C(=S)N/N=C(\C)c1ccccn1)c1ccccn1	-8%	99% (active)	97.5% (active)	-5%	99% (active)	97.2% (active)	-3%	99% (active)	97.8% (active)	4%	99% (active)	95.8% (active)	-10%	99% (active)	97% (active)	20%	99% (active)	96.7% (active)
CN(C)C(=O)c1ccc(SC(=S)NCc2ccccc2)cc1	11%	99% (active)	98.5% (active)	0%	100% (active)	97% (active)	3%	98% (active)	97.8% (active)	7%	99% (active)	96.2% (active)	-11%	99% (active)	81% (active)	24%	42%	98.8% (active)
O=C1C=C(Br)C(=O)C(Br)=C1	25%	99% (active)	93.8% (active)	21%	99% (active)	99.6% (active)	13%	98% (active)	99.3% (active)	28%	86% (active)	25.7%	31%	99% (active)	94.2% (active)	40%	99% (active)	97.5% (active)

From PubChem BioAssay (NCI)
